Several values for one entry are separate records, joined by “and”; a condition that tells them apart may be missing. Equal entries are not always repeated. In all, about 5,500 compounds went through this assay and about 2,000 (36%) were called active. Another 18% or so got no clear call; they are omitted. Rule as the data show it: active = normalized growth mostly below about 0.91 (no sharp cut-off); inconclusive = no clear call, values can overlap the other calls; inactive = mostly above about 0.92. This is one part of the list.
Test: chemical genetic growth profiling, strain panel (AID 1159580);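 also: tested at 20 µM; growth read once vehicle control cultures reached saturation at 30 °C; 1 = growth at the plate median or of vehicle wells; lower values mean less growth of the strain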
Conditions: S. cerevisiae deletion strains, growth OD

Measured: normalized growth

CO[C@H]1/C=C/O[C@@]2(C)Oc3c(C)c(O)c4c(O)c(c(/C=N/N5CCN(C)CC5)c(O)c4c3C2=O)NC(=O)/C(C)=C\C=C\C(C)[C@H](O)[C@@H](C)[C@@H](O)[C@@H](C)[C@@H](OC(C)=O)[C@@H]1C (some centres not stated)
active: locus YDR137W, strain rgp1, stronger effect = lower value 0.803
inactive: locus YAL013W, strain DEP1, stronger effect = lower value 1 | locus YAL021C, strain ccr4, stronger effect = lower value 1.01 | locus YAL026C, strain drs2, stronger effect = lower value 1.02 | locus YAL030W, strain snc1, stronger effect = lower value 1.02 | locus YBL061C, strain skt5, stronger effect = lower value 1.03 | locus YBR009C, strain hhf1, stronger effect = lower value 1.02 | locus YBR021W, strain FUR4, stronger effect = lower value 0.998 | locus YBR023C, strain chs3, stronger effect = lower value 1.03 | locus YBR171W, strain sec66, stronger effect = lower value 1.03 | locus YBR229C, strain ROT2, stronger effect = lower value 1 | locus YBR231C, strain swc5, stronger effect = lower value 1.03 | locus YBR279W, strain paf1, stronger effect = lower value 1 | locus YCL011C, strain gbp2, stronger effect = lower value 1.02 | locus YCL016C, strain dcc1, stronger effect = lower value 1.01 | locus YCL029C, strain bik1, stronger effect = lower value 1.02 | locus YCL061C, strain MRC1, stronger effect = lower value 1.02 | locus YCL069W, strain vba3, stronger effect = lower value 1.03 | locus YCR088W, strain abp1, stronger effect = lower value 1.03 | locus YDL005C, strain med2, stronger effect = lower value 1.02 | locus YDL035C, strain GPR1, stronger effect = lower value 0.996 | locus YDL040C, strain nat1, stronger effect = lower value 1.02 | locus YDL074C, strain BRE1, stronger effect = lower value 1.04 | locus YDL101C, strain DUN1, stronger effect = lower value 1.03 | locus YDL185W, strain tfp1, stronger effect = lower value 1.01 | locus YDL192W, strain arf1, stronger effect = lower value 1.02 | locus YDR001C, strain nth1, stronger effect = lower value 1.02 | locus YDR069C, strain doa4, stronger effect = lower value 1.01 | locus YDR101C, strain arx1, stronger effect = lower value 1.01 | locus YDR159W, strain sac3, stronger effect = lower value 1.03 | locus YDR162C, strain NBP2, stronger effect = lower value 1.01 | locus YDR195W, strain ref2 1.09 | locus YDR297W, strain sur2, stronger effect = lower value 1.01 | locus YDR318W, strain mcm21, stronger effect = lower value 1.01 | locus YDR334W, strain swr1, stronger effect = lower value 1.02 | locus YDR335W, strain msn5, stronger effect = lower value 1.03 | locus YDR388W, stronger effect = lower value 1.02 | locus YDR392W, strain spt3, stronger effect = lower value 0.957 | locus YDR502C, strain sam2, stronger effect = lower value 1.01 | locus YEL003W, strain gim4, stronger effect = lower value 0.995 | locus YEL037C, strain rad23, stronger effect = lower value 1.02 | locus YEL061C, strain CIN8 (second series), stronger effect = lower value 1.02 | locus YEL061C, strain CIN8, stronger effect = lower value 1.01 | locus YER015W, strain faa2, stronger effect = lower value 1.03 | locus YER016W, strain bim1, stronger effect = lower value 1.02 | locus YER110C, stronger effect = lower value 1.03 | locus YER111C, strain swi4, stronger effect = lower value 1.03 | locus YER155C, strain BEM2 (second series), stronger effect = lower value 1.02 | locus YER155C, strain BEM2, stronger effect = lower value 1 | locus YER167W, strain BCK2, stronger effect = lower value 0.996 | locus YFR010W, strain ubp6, stronger effect = lower value 1.02 | locus YGL078C, strain dbp3, stronger effect = lower value 1.01 | locus YGL086W, strain mad1, stronger effect = lower value 1.02 | locus YGL167C, strain pmr1, stronger effect = lower value 1.02 | locus YGL173C, strain kem1, stronger effect = lower value 1.03 | locus YGL227W, strain vid30, stronger effect = lower value 1.04 | locus YGL240W, strain doc1, stronger effect = lower value 1.03 | locus YGL248W, strain PDE1, stronger effect = lower value 1.03 | locus YGL253W, strain hxk2, stronger effect = lower value 1.02 | locus YGR135W, strain pre9, stronger effect = lower value 1.02 | locus YGR252W, strain gcn5, stronger effect = lower value 1 | locus YHR013C, strain ard1, stronger effect = lower value 1.05 | locus YHR027C, strain rpn1, stronger effect = lower value 1.02 | locus YHR030C, strain SLT2, stronger effect = lower value 1.01 and 1.08 | locus YHR079C, strain IRE1 (second series), stronger effect = lower value 1.02 | locus YHR079C, strain IRE1, stronger effect = lower value 1.05 | locus YHR094C, strain hxt1, stronger effect = lower value 1.01 | locus YHR129C, strain ARP1, stronger effect = lower value 1.01 | locus YHR142W, strain chs7, stronger effect = lower value 1.06 | locus YHR200W, strain rpn10, stronger effect = lower value 1.02 | locus YIL066C, strain RNR3, stronger effect = lower value 1.01 | locus YIL073C, strain SPO22, stronger effect = lower value 1.04 | locus YIL125W, strain kgd1, stronger effect = lower value 1.03 | locus YIR030C, strain dcg1, stronger effect = lower value 1.02 | locus YJL092W, strain hpr5, stronger effect = lower value 1.02 | locus YJL095W, strain BCK1 (second series), stronger effect = lower value 1.02 | locus YJL095W, strain BCK1, stronger effect = lower value 1.04 and 1.03 | locus YJL115W, strain asf1, stronger effect = lower value 1.01 | locus YJL129C, strain trk1, stronger effect = lower value 1 | locus YJL134W, strain LCB3, stronger effect = lower value 1.01 | locus YJL154C, strain vps35, stronger effect = lower value 1.04 | locus YJL164C, strain tpk1, stronger effect = lower value 1.03 | locus YJL166W, strain qcr8, stronger effect = lower value 1.02 | locus YJL168C, strain set2, stronger effect = lower value 1.02 | locus YJL187C, strain SWE1 (second series), stronger effect = lower value 1.03 | locus YJL187C, strain SWE1, stronger effect = lower value 1.02 | locus YJR043C, strain POL32, stronger effect = lower value 0.998 | locus YJR066W, strain TOR1, stronger effect = lower value 1 | locus YKL009W, strain mrt4, stronger effect = lower value 1.02 | locus YKL068W, stronger effect = lower value 1.01 | locus YKL085W, strain MDH1 (second series), stronger effect = lower value 1.01 | locus YKL085W, strain MDH1, stronger effect = lower value 1.01 | locus YKL160W, strain elf1, stronger effect = lower value 1.02 | locus YKR001C, strain vps1, stronger effect = lower value 1.02 | locus YKR026C, strain gcn3, stronger effect = lower value 1.03 | locus YKR091W, strain srl3, stronger effect = lower value 1.02 | locus YLL001W, strain dnm1, stronger effect = lower value 1.02 | locus YLL026W, stronger effect = lower value 1.01 | locus YLL041C, strain sdh2, stronger effect = lower value 1.02 | locus YLR027C, strain aat2, stronger effect = lower value 1.02 | locus YLR039C, strain RIC1, stronger effect = lower value 1.02 | locus YLR058C, strain SHM2, stronger effect = lower value 1.02 | locus YLR102C, strain apc9, stronger effect = lower value 1.02 | locus YLR113W, strain HOG1, stronger effect = lower value 1.05 | locus YLR221C, strain rsa3, stronger effect = lower value 1 | locus YLR258W, strain gsy2, stronger effect = lower value 1.02 | locus YLR262C, strain YPT6 (second series), stronger effect = lower value 0.982 | locus YLR262C, strain YPT6, stronger effect = lower value 1.05 | locus YLR268W, strain sec22, stronger effect = lower value 1.03 | locus YLR320W, strain mms22, stronger effect = lower value 1.01 | locus YLR330W, strain CHS5, stronger effect = lower value 1.01 | locus YLR342W, strain FKS1 (second series), stronger effect = lower value 0.98 | locus YLR342W, strain FKS1, stronger effect = lower value 1.02 | locus YLR357W, strain rsc2, stronger effect = lower value 1.03 | locus YLR370C, strain arc18, stronger effect = lower value 1.02 | locus YLR371W, strain rom2, stronger effect = lower value 1.02 | locus YLR384C, strain iki3, stronger effect = lower value 1.02 | locus YLR418C, strain cdc73, stronger effect = lower value 1.02 | locus YML016C, strain PPZ1, stronger effect = lower value 1.01 | locus YML032C, strain rad52, stronger effect = lower value 1.02 | locus YML120C, strain ndi1, stronger effect = lower value 1.01 | locus YML124C, strain tub3, stronger effect = lower value 1.03 | locus YMR058W, strain fet3, stronger effect = lower value 1.03 | locus YMR078C, strain ctf18, stronger effect = lower value 1.02 | locus YMR125W, strain sto1, stronger effect = lower value 1.04 | locus YMR129W, stronger effect = lower value 1.02 | locus YMR205C, strain PFK2, stronger effect = lower value 1.01 | locus YMR223W, strain ubp8, stronger effect = lower value 1.02 | locus YMR231W, strain pep5, stronger effect = lower value 1.02 | locus YMR307W, strain GAS1, stronger effect = lower value 0.927 | locus YNL067W, strain RPL9B, stronger effect = lower value 1.04 | locus YNL071W, strain lat1, stronger effect = lower value 1.02 | locus YNL153C, strain GIM3, stronger effect = lower value 1.02 | locus YNL183C, strain NPR1, stronger effect = lower value 1.01 | locus YNL209W, strain ssb2, stronger effect = lower value 1.02 | locus YNL233W, strain BNI4, stronger effect = lower value 1.02 | locus YNL248C, strain rpa49, stronger effect = lower value 1.02 | locus YNL250W, strain rad50, stronger effect = lower value 1.01 | locus YNL271C, strain bni1, stronger effect = lower value 1.02 | locus YNL298W, strain CLA4, stronger effect = lower value 1.03 | locus YNL307C, strain MCK1, stronger effect = lower value 1.02 | locus YNL322C, strain KRE1 (second series), stronger effect = lower value 1.01 | locus YNR049C, strain mso1, stronger effect = lower value 1.03 | locus YNR052C, strain pop2, stronger effect = lower value 1.02 | locus YOL006C, strain TOP1, stronger effect = lower value 1.11 | locus YOL012C, strain htz1 1.35 | locus YOL147C, strain pex11, stronger effect = lower value 1.02 | locus YOR001W, strain rrp6, stronger effect = lower value 1.01 | locus YOR061W, strain CKA2, stronger effect = lower value 1.01 | locus YOR069W, strain VPS5, stronger effect = lower value 1.01 | locus YOR070C, strain gyp1, stronger effect = lower value 1.03 | locus YOR080W, strain dia2, stronger effect = lower value 1.03 | locus YOR083W, strain WHI5, stronger effect = lower value 1.02 | locus YOR106W, strain vam3, stronger effect = lower value 1.03 | locus YOR136W, strain idh2, stronger effect = lower value 1.02 | locus YOR144C, strain elg1, stronger effect = lower value 1.02 | locus YOR184W, strain ser1, stronger effect = lower value 1.02 | locus YOR231W, strain MKK1, stronger effect = lower value 1.02 | locus YOR265W, strain rbl2, stronger effect = lower value 1.04 | locus YOR270C, strain vph1, stronger effect = lower value 0.999 | locus YOR290C, strain snf2, stronger effect = lower value 1.01 | locus YOR316C, strain cot1, stronger effect = lower value 1.01 | locus YPL051W, strain arl3, stronger effect = lower value 1.03 | locus YPL078C, strain atp4, stronger effect = lower value 1.01 | locus YPL106C, strain sse1, stronger effect = lower value 1 | locus YPL240C, strain hsp82, stronger effect = lower value 1.02 | locus YPL256C, strain CLN2, stronger effect = lower value 1.06 | locus YPR119W, strain clb2, stronger effect = lower value 1.02 | locus YPR141C, strain kar3, stronger effect = lower value 1.02 | locus YPR163C, strain tif3, stronger effect = lower value 1.01 | locus YPR167C, strain met16, stronger effect = lower value 1.03 | strain wtn01, stronger effect = lower value 1

Reference: PubChem BioAssay AID1159580 (chemical genetic matrix, 2015)
